# Rab9 prom act: activators of Rab9 promoter; Huh7 Rab9 promoter-luciferase reporter, luminescence, 24 h; Potency, µM (highest dose often 9.22 µM), for inactives: at the top dose activation, negative = inhibition, hits mostly activators; actives 2.8% (n = 320,000); AID 485297; further: % of control where 0% means no effect; nearly all actives have a fitted effect of over 60% in size
#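 Cell-based reporter: Huh7 stable for Rab9 promoter-driven luciferase, plated in reduced-serum medium with 10% FBS at 1500 cells/well, compound-treated 24 h at 37 °C, luminescence read after 10 min reagent.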
# ELG1 genotoxic: genotoxicity induction in ELG1-luciferase HEK293T cells; Potency, µM (doses to about 46 µM), without a hit: at the highest dose activity change, positive = activation, hits mostly activators; actives 1.3% (n = 330,000); HEK293T ELG1-luciferase reporter, luminescence, 16 h; further: % of control where 0% means no effect; nearly all actives have a fitted effect of over 60% in size
#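 Step 1: seed 2,000 HEK293T ELG1-luciferase cells per well. Step 2: add compound or DMSO, incubate 16 hr at 37 °C. Step 3: ONE-Glo, 30 min at room temperature, read luminescence.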
# KinaseGlo FLuc: Kinase-Glo luciferase inhibition (counter-screen) | Kinase-Glo luciferase, ATP luminescence, 8 min | actives 0.28% (n = 200,000) | Potency, µM (top dose mostly 38.3 µM), inactives show top-dose activity change, negative = inhibition, hits mostly inhibitors | Q27757; further: on the % scale 0 is the no-effect control and ±100 the full control effect; nearly all actives have a fitted effect of over 60% in size
#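 Kinase-Glo luciferase light output from ATP and luciferin was measured with 10 uM ATP, within the enzyme's linear range. Buffer: 50 mM imidazole pH 7.2, 50 mM KCl, 7 mM MgCl2, 0.01% Tween 20, 0.05% BSA; luminescence read after 8 min at ambient temperature.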
# SMN2 splice enh: increases expression of the SMN2 splice variant. HEK293 SMN2-luciferase splicing reporter, luminescence, 30-36 h. Potency, µM (doses to about 46.1 µM), for inactives: top-dose activity change, positive = activation, actives largely listed as activators. actives 2.8% (n = 210,000); further: % of control where 0% means no effect; nearly all actives have a fitted effect of over 55% in size
#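 qHTS luciferase splicing reporter: luminescence rises when SMN2 exon 7 is included in transfected HEK293 cells. Compound exposure lasted 30-36 h at 37C, with 4.5 mM final sodium butyrate as control, followed by a ONE-Glo read.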
# NPC1 prom act: activates the NPC1 promoter; Potency, µM (highest dose often 9.22 µM), without a hit: top-dose activation, usual class: activators; actives 2.4% (n = 320,000); Huh7 NPC1 promoter luciferase reporter, 24 h; further: % of control where 0% means no effect; nearly all actives have a fitted effect of over 60% in size
#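 In 1536-well qHTS, Huh7 cells harboring an NPC1 promoter–luciferase construct received compound for 24 h; activation was quantified by luminescence following luciferase reagent addition.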
# FLuc modulator: inhibits or activates purified firefly luciferase, miR-21 counter-screen | P08659 | purified FLuc, Km substrates, luminescence inhibition | Potency, µM (highest dose often 57.5 µM), inactives show top-dose activity change, negative = inhibition, hits mostly inhibitors | actives 6.9% (n = 360,000);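 further: plate controls were vehicle for no effect and reference inhibitor for full effect; nearly all actives have a fitted effect of over 55% in size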
# Target sequence (P08659 whole entry, looked up): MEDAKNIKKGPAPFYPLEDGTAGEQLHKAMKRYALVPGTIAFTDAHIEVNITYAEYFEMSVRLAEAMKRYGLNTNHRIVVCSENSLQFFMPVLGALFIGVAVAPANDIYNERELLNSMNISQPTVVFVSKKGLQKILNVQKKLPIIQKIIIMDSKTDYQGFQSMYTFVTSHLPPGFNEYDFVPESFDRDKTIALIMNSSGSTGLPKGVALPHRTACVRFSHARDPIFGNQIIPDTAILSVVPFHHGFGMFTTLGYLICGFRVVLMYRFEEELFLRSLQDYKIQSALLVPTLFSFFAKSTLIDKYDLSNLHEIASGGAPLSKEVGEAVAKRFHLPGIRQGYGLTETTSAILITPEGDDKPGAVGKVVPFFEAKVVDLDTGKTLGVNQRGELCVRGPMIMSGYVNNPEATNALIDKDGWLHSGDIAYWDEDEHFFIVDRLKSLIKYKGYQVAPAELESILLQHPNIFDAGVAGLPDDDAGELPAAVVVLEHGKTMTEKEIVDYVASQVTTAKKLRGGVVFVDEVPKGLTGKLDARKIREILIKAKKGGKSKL
#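 Purified P. pyralis luciferase, 10 nM final, with Km-level 10 uM D-luciferin and 10 uM ATP in 50 mM Tris acetate pH 7.5, 10 mM Mg acetate, 0.01% Tween-20, 0.05% BSA; 6-point qHTS titration about 60 µM downward; luminescence read.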
# Numbers without * were called inactive; u = inconclusive; x = no result given; [ ] = another dose, or the depositor's remark. Most compounds without a hit are left out; they make up all but 7.4% or so of the library. The call rests on the fitted dose curve; in most records, active means well fitted curve in the direction sought with a large enough effect; inconclusive means small, poorly fitted or top-dose-only effect, or another doubt; inactive means no such curve, though single readings can be large; an effect the other way counts as inactive or inconclusive. Potency means the concentration at half of the fitted maximal effect.
SMILES,Rab9 prom act,ELG1 genotoxic,KinaseGlo FLuc,SMN2 splice enh,NPC1 prom act,FLuc modulator
Cc1ccc(NC(=O)C2CC(=O)Nc3ncnn32)c(C)c1 (stereo not drawn),-3%,0%,x,x,-3%,-1%
O=C1NC(=Nc2cccnc2)S/C1=C\c1cccc(F)c1,7%,3%,x,x,-1%,30µM*
COc1cccc(N2CCN(C(=O)c3ccc(C)c(NC(=O)c4nsc5ccccc45)c3)CC2)c1,x,x,x,x,x,-2%
C/C(=N/OC(=O)c1ccc(C)cc1)c1cccs1,2%,1%,13µM*,11%,-1%,0.076µM*
CCOc1ccc(CNCc2c(C(=O)O)c(C)n(Cc3c(F)cccc3Cl)c2C)cc1OC,x,x,x,-15%,x,-9%
O=c1[nH]c(-c2ccccn2)nc2ccccc12,u,u,x,x,u,24µM*
O=C(CNc1cccc2ccccc12)N/N=C/c1ccc[nH]1,-44%,7%,x,x,-37%,-2%
COc1ccc(/C=N/Nc2nc(-c3ccc(C)cc3)c(NC(C)=O)s2)cc1OC,-3%,u,x,x,-2%,3µM*
COCC(C)n1c(C)cc(C(=O)COC(=O)c2ccc3c(c2)NC(=O)CS3)c1C (stereo not drawn),-1%,-4%,0%,-25%,1%,u
O=C(Nc1nccs1)c1ccc(CSc2ccccc2)o1,2µM*,16%,x,x,3.2µM*,5.4µM*
Cc1ccccc1OCc1nc2c3cnn(-c4ccccc4Br)c3ncn2n1,x,x,x,1%,x,u
CCOC(=O)C1C(=O)C=C(c2ccc(C)cc2)CC1c1cccc([N+](=O)[O-])c1 (stereo not drawn),0%,-6%,x,x,-4%,11µM*
CCOc1ccc(OCc2cccc(C(=O)N/N=C/c3cccnc3)c2)cc1,0.1µM*,0.23µM*,-5%,0.13µM*,0.1µM*,1.5µM*
COc1ccc(C)cc1NC(=O)c1cc(S(=O)(=O)N2CCCCC2)c[nH]1,x,x,x,x,x,2%
C/C(=N\NC(=O)Cc1ccccc1)c1cccs1,-2%,0%,-7%,3%,1%,0%
CCCc1cc(=O)n2nc(N3CCC(C(=O)NCc4ccc(C)o4)CC3)sc2n1,4%,3%,x,x,1%,-4%
Cc1ccc(CSc2ncnc3c2cnn3-c2ccccc2)cc1,7%,4%,-3%,-22%,2%,-20%
Cc1cc(C)cc(NC(=O)C2CCCN(c3ncccn3)C2)c1 (stereo not drawn),-1%,-10%,x,x,-2%,-2%
Cc1cccc(C(=O)O/N=C(\N)c2cccc([N+](=O)[O-])c2)c1,18%,u,-5%,16%,u,1.3µM*
CCOC(=O)c1ccc(NC(=O)c2ccc(NC(=O)c3ccccc3)cc2)cc1,-4%,u,-2%,u,-4%,-1%
Cc1ccc(-c2nn(Cc3ccccc3)cc2C(=O)N2CCN(c3ccccn3)CC2)cc1,-7%,2%,x,x,1%,3%
Cc1ccc2occ(/C=C/C(=O)c3ccccc3O)c(=O)c2c1,12%,7%,-7%,8%,u,u
CCc1ccc(C(=O)CSc2ncn[nH]2)cc1,u,u,-2%,2%,20%,17µM*
CCNC(=O)NC(=O)COC(=O)c1ccccc1SCC(=O)NC(=O)NCC,2.8µM*,u,-23%,8.9µM*,1.6µM*,5.4µM*
Cc1cnc(CNc2ncnc3ccc(-c4ccccc4C#N)cc23)cn1,x,x,-3%,-13%,x,x
SMILES,Rab9 prom act,ELG1 genotoxic,KinaseGlo FLuc,SMN2 splice enh,NPC1 prom act,FLuc modulator
C=CCN1C(=O)C(=O)N(Cc2nc3ccccc3s2)C1=O,21%,u,x,x,-31%,8.5µM*
CSc1ccccc1C(=O)Nc1c(C)cccc1C,-2%,0%,x,x,-4%,3%
Cc1ccc(OCC(=O)Nc2ccncc2)cc1,0%,5%,x,x,0%,13µM*
CC(=O)c1ccc(NC(=O)CSc2nnc(C3CC3)n2C2CC2)cc1,x,9%,x,x,x,x
CCOc1ccc(OCc2ccc(C(=O)Nc3cccnc3)o2)cc1,u,-1%,0%,7.9µM*,0.56µM*,u
O=[N+]([O-])c1ccc(O)c(-c2ccnc3cc(-c4ccccc4)nn23)c1,x,x,x,-12%,x,u
COc1ccc(N(/N=C2\Sc3ccccc3C2=O)C(C)=O)cc1,u,u,0%,16µM*,10%,12µM*
COc1ccc(-c2nc(N=Nc3ccc(O)cc3)n[nH]2)cc1,4%,6%,0%,-9%,-6%,9.5µM*
Cc1cccc(Nc2c3c(nc4nncn24)CCC3)c1C,x,x,x,-3%,x,3%
COc1ccc(OC)c(/C=C2\SC(N3CCCCC3)=NC2=O)c1,-5%,0%,x,x,21%,19µM*
CCOc1cc(-c2ccccc2)nc(N)n1,u,22%,-13%,0%,u,u
Oc1ccc(N=Nc2c(O)ccc3ccccc23)cc1,11%,-1%,-14%,-21%,16%,27µM*
CC1CCN(C(=O)CSc2ccc(-c3ccc4c(c3)OCCO4)nn2)CC1,14%,-1%,x,x,2%,11µM*
Cc1ccc(NC(=O)CN(C)S(=O)(=O)c2cccs2)c(Br)c1,14%,11%,x,x,3%,24µM*
CN(C)CC1CCCCC1OC(=O)/C=C/c1ccccc1 (stereo not drawn),-1%,-2%,x,x,0%,6%
COc1cccc(-c2cc(=O)c3ccc(OC)cc3o2)c1,x,x,-1%,13µM*,x,x
COCCn1c(C)cc(C(=O)COc2nc3ccccc3nc2C)c1C,-6%,-2%,-3%,-54%,-8%,-16%
O=C(Nc1cccc(Cl)c1N1CCCCC1)c1ccc2c(c1)OCCO2,2%,0%,1%,17%,-6%,3%
Cc1nc(SCC(=O)O)c2oc3ccccc3c2n1,4%,-3%,-1%,2%,1%,u
Cc1ccc(O)c(N=CC2=C(O)c3ccccc3C2=O)c1,u,u,-10%,25%,u,6.7µM*
O=C(Nc1c(Cl)cccc1Cl)c1cc(-c2cccc(O)c2)on1,x,x,x,u,x,24µM*
C=CCn1c(C)cc(C(=O)CSc2nc3ccccc3[nH]2)c1C,0.32µM*,u,-7%,-59%,0.13µM*,0.3µM*
Cc1ccc(N=Cc2sc(O)c3ccccc23)cc1,1.3µM*,u,-2%,4.5µM*,2µM*,1.1µM*
Cc1ccc(C)c(C(=O)C(C)OC(=O)CN2C(=O)NC3(CC(C)CC(C)(C)C3)C2=O)c1 (stereo not drawn),-3%,-8%,x,x,0%,1%
COc1cccc(N2CCN(C(=O)Cn3ncc4c(=O)oc5ccccc5c43)CC2)c1,x,x,x,-9%,x,-2%
COc1ccc(OCCCSc2ncccn2)cc1,u,10µM*,-1%,25µM*,u,13µM*

# From PubChem BioAssay
